Source: PubChem (National Center for Advancing Translational Sciences (NCATS))
Vaccinia Venus – inhibitors of vaccinia virus (Venus reporter) | Vaccinia virus Venus reporter expression, fluorescence | Potency, µM (highest dose often 36.5 µM), without a hit: at the top dose activity change, negative = inhibition, usual class: inhibitors | actives 0.46% (n = 330,000); calls by dose curve; tested in A549 cells; further: nearly all actives have a fitted effect of over 30% in size
Vaccinia mCherry – inhibitors of vaccinia virus infection (mCherry reporter signal). Vaccinia virus mCherry reporter infection, fluorescence. Potency, µM (doses to about 36.5 µM), without a hit: at the top dose activity change, negative = inhibition, usual class: inhibitors. actives 0.63% (n = 310,000). AID 720579; calls by dose curve; tested in A549 cells; further: nearly all actives have a fitted effect of over 35% in size
Pf growth 48h – inhibits P. falciparum growth in the first generation, 48 h | actives 5.9% (n = 310,000) | P. falciparum luciferase growth in erythrocytes, 48 h | Potency, µM (titrated, usually from 28.7 µM), for the others: top-dose activity change, negative = inhibition, usual class: inhibitors
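Compounds are pin-transferred into medium, infected erythrocytes (2% hematocrit, 0.1% parasitemia final) are added, and plates sit one parasite generation at 37 C in 5% CO2. Detection reagent is then added and luminescence measured.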
Pf growth 96h – inhibits malaria parasite growth, 96 h; P. falciparum luciferase reporter growth, 96 h; Potency, µM (series often up to 28.7 µM), for the others: top-dose activity change, negative = inhibition, hits mostly inhibitors; actives 6.9% (n = 320,000); AID 504834
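P. falciparum expressing integrated firefly luciferase grown in erythrocytes (2% hematocrit, 0.05% parasitemia final) with compounds for 96 hours at 37 C, 5% CO2. Growth inhibition read as loss of luminescence after adding luciferase detection reagent.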
AMA1 RON2 block – inhibitors of Plasmodium falciparum AMA1-RON2 interaction; AlphaScreen AMA1-biotinylated RON2 peptide binding; actives 0.2% (n = 360,000); Potency, µM (top dose mostly 58.2 µM), inactives show at the highest dose activity change, negative = inhibition, actives largely listed as inhibitors;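 further: 0% = vehicle wells and -100% = peptide control; nearly all actives have a fitted effect of over 45% in size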
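AMA1 (3D7) with his tag at 25 nM final met compounds first, then biotinylated RON2 peptide at 25 nM; detection used donor plus acceptor beads, 10 µg/mL apiece, read by AlphaScreen after 30 min at room temperature.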
Starred values were filed as active, the others as inactive; i = inactive; ? = inconclusive; / = no result given; [ ] = dose if it differs, or a comment. The list is not random: actives were taken first. Their share in the collection is about 8.7%. Unless noted, the call rests on the fitted dose curve; in most records, active means well fitted curve in the direction sought with a large enough effect; inconclusive means small, poorly fitted or top-dose-only effect, or another doubt; inactive means no such curve, though single readings can be large; an effect the other way counts as inactive or inconclusive. Unless noted, on the % scale 0 is the no-effect control and ±100 the full control effect; potency means the concentration at half of the fitted maximal effect.

SMILES	Vaccinia Venus	Vaccinia mCherry	Pf growth 48h	Pf growth 96h	AMA1 RON2 block
COc1cc(CN2CCC(C(=O)NC(c3ccc(F)cc3)c3ccc4ccccc4n3)CC2)cc(OC)c1 (centres undefined)	14.1µM*	?	/	/	-13.1%
CN(C)c1ccnc(Nc2ccc(O)cc2)c1C#N	-6.2%	-11.3%	?	10.4µM*	-8.0%
CCCCc1cc(=O)oc2cc(C)cc(OCC(=O)Nc3cccnc3)c12	-15.2%	i	0.465µM*	0.522µM*	-2.3%
CC(=O)Nc1ccc(C(=O)N/N=C/c2cc(Br)cc(Br)c2O)cc1	-8.0%	-17.9%	-36.0%[5.75 µM]	2.94µM*	-10.5%
C#CCN(C[C@@H]1[C@@H](OC(=O)NC2CC2)[C@@H](OC(=O)NC2CC2)CN(C(=O)OC(C)C)N1C(=O)OC(C)C)S(=O)(=O)c1ccc(C)cc1	-25.4%	-8.7%	/	/	2.4%
C=CC[C@@H]1/C=C(\C)C[C@H](C)C[C@H](OC)[C@H]2O[C@@](O)(C(=O)C(=O)N3CCCC[C@H]3C(=O)O[C@H](/C(C)=C/[C@@H]3CC[C@@H](O)[C@H](OC)C3)[C@H](C)[C@@H](O)CC1=O)[C@H](C)C[C@@H]2OC	/	/	1.69µM*	1.51µM*	/
CC1=[N+](C)c2ccc3ccccc3c2C1(C)C	/	/	?	11.7µM*	-27.3%
COC(=O)c1cc2oc(C)cc2n1Cc1c(C)cc(C)cc1C	-3.8%	-13.3%	/	/	/
O=C(Nc1ccncc1)c1ccc(Cl)c(S(=O)(=O)N2CCCC2)c1	-16.2%	-20.8%	11.7µM*	?	-5.8%
COc1ccccc1C(=O)NCCC(=O)Nc1ccc(S(=O)(=O)N2CC(C)CC(C)C2)cc1 (centres undefined)	/	/	?	14.7µM*	9.0%
COc1cccc(N/C(SCc2cccc([N+](=O)[O-])c2)=C(/C#N)C(=O)NCc2cccs2)c1	-18.1%	-14.0%	10.4µM*	?	-3.2%
O=[N+]([O-])c1cc(Br)c(Nc2ccccc2)c([N+](=O)[O-])c1	/	/	0.522µM*	10.1%	25.1µM*
Cc1ccc2oc(C(=O)N(Cc3ccc(N(C)C)cc3)C3CCS(=O)(=O)C3)c(C)c2c1 (centres undefined)	-15.4%	i	?	4.65µM*	28.2µM*
COc1ccc(Oc2ncnc3c2oc2ccccc23)cc1	-14.6%	-15.2%	/	/	/
Cc1cccc(CNC(=O)c2ccc(NC(=O)N3CC(C)Sc4ccccc43)cc2)c1 (centres undefined)	-5.3%	-2.3%	/	/	/
CCC(Nc1ccc(-c2nc(-c3ccccn3)no2)cc1[N+](=O)[O-])c1ccccc1 (centres undefined)	-8.0%	-21.0%	/	/	/
N=c1c(C(=O)NC2CCCC2)cc2c(=O)n3ccccc3nc2n1CC1CCCO1 (centres undefined)	-0.9%	i	13.1µM*	?	-7.9%
Cc1cc(/C=C2/NC(=O)N(Cc3ccccc3F)C2=O)c(C)n1C(C)C	-5.7%	?	?	10.4µM*	-24.0%
CCc1cc(C(=O)NCC(c2ccc(OC)cc2)N2CCOCC2)sc1C (centres undefined)	-8.4%	i	-0.5%	-1.0%	20.7%
O=C(c1ccc(Cn2c(=S)[nH]c3ccc(N4CCOCC4)cc3c2=O)cc1)N1CCN(c2ccc(F)cc2)CC1	-25.1%	-17.8%	?	?	35.0%
CCOc1ccccc1NC(=O)Cn1c(=O)n(Cc2cccs2)c(=O)c2cccnc21	-4.8%	-12.0%	/	/	/
COc1ccc(OCC(=O)Nc2cccc(-c3nc4ccccc4[nH]3)c2)cc1	/	/	?	11.7µM*	-14.2%
C#CCNC(=O)C1=C[C@H](C(C)(C)C)C[C@H](OCc2ccc(CO)cc2)O1	-5.5%	i	?	?	-0.6%
Cc1ccc(C)c(-c2nnc(NC(=O)C3=COCCO3)o2)c1	3.9%	-23.4%	-28.0%	-10.8%	40.9%
CCc1nc2ccc(C(=O)NC3CCN(C)CC3)cn2c1N(C)CCC(C)C	-3.8%	7.8%	/	/	0.3%
SMILES	Vaccinia Venus	Vaccinia mCherry	Pf growth 48h	Pf growth 96h	AMA1 RON2 block
O=C(Nc1cccc(Br)c1)c1ccn[nH]1	/	/	78.3%	0.657µM*	-8.4%
CCCCSc1nc2sc3c(c2c(=O)n1-c1ccc(C)cc1)CCN(C)C3	-18.7%	-1.9%	?	?	-1.0%
O=C(c1ccco1)N1CCN(c2ncnc3c2[nH]c2ccc(Br)cc23)CC1	-26.5%	/	9.28µM*	?	25.4%
CC(C)(C)c1ccc(-c2nc3cc(NC(=O)c4cccc(Br)c4)ccc3o2)cc1	-4.1%	-13.6%	/	/	/
COC(=O)c1ccc(C2OCC(C)(C)CO2)cc1	-9.7%	-4.2%	249.6%	?	8.8%
CS(=O)(=O)n1nc(-c2ccc(Cl)cc2)nc1N	-10.0%	i	51.0%	-4.4%	8.6%
Cc1ccc(C)c(N2CCN(C(=O)CCn3c(=O)c4cccn4c4cccnc43)CC2)c1	-16.8%	?	/	/	/
O=C(c1ccc2[nH]c3c(c2c1)CCCC3)N1CCN(c2ccc(F)cc2)CC1	-18.3%	-17.3%	-12.8%	-20.1%	?
Cc1ccccc1-c1nc(CN2CCC(C(=O)NCc3ccc(F)cc3)CC2)c(C)o1	-20.1%	-8.6%	/	/	/
OC(c1ccc(Cl)cc1)c1ncc(-c2ccc(Oc3ccccc3)cc2)[nH]1 (centres undefined)	?	10µM*	/	/	9.2%
CCOC(=O)[C@H]1[C@H]2COc3cc(OC)ccc3[C@@H]2N2C(=O)c3cc(F)ccc3NC(=O)[C@@]12C	-3.4%	26.2%	9.28µM*	10.4µM*	-7.1%
CC(C)(C)OC(=O)NCCC(=O)N/N=C/c1ccc2ncccc2c1	-19.2%	-5.5%	-16.8%	-12.1%	-11.9%
COc1ccc(-c2nc3cc(C)ccc3cc2CN(C(=O)c2ccc(C)s2)C2CC2)cc1OC	-8.6%	-20.7%	/	/	/
CCn1cc(C(=O)N2CCN(c3cccc(Cl)c3)CC2)c(=O)c2cc(S(=O)(=O)N3CCCCC3)ccc21	-7.2%	i	/	/	/
CCN(C(=O)CN1CCCCCC1)c1c(N)n(Cc2ccccc2)c(=O)[nH]c1=O	-13.4%	i	/	/	-4.7%
Cc1c2c(=O)n(-c3nc4ccccc4s3)nc-2cc(O)n1Cc1ccccc1	/	/	2.94µM*	2.94µM*	71.2%
CC(C)CC(=O)n1nc(-c2ccco2)nc1NCc1ccc(Cl)cc1	-11.5%	-18.1%	/	/	/
CCOC(=O)c1c(S(=O)(=O)N2CCCC(C(=O)Nc3ncccc3C)C2)c(C)n(C)c1C (centres undefined)	-11.0%	-3.6%	4.8%	11.7µM*	-6.0%
CCOc1ccc(Cn2nnc(-c3ccc(S(C)(=O)=O)cc3)n2)cc1OCC	/	/	?	0.928µM*	3.3%
CCn1c(C(=O)NCc2ccc(F)cc2)cc2oc3ccccc3c21	10.1%	-16.3%	/	/	/
CCOC(=O)C1CCCN(C(=O)c2c(C)nn(-c3ccc(F)cc3)c2-n2cccc2)C1 (centres undefined)	2.0%	-6.7%	/	/	/
CN(C(=O)c1ccc(NC(=O)Cc2cccc(NC(=O)C3CCCN(C(=O)C4CC4)C3)c2)cc1)C1CCCC1 (centres undefined)	-11.2%	i	14.7µM*	?	-4.1%
C/C(=N\NC(=O)c1nnn(-c2nonc2N)c1-c1ccccc1)c1ccccc1O	?	2µM*	-67.3%	?	85.3%
Cc1ccccc1NC(=O)Cn1c(=O)n(CCC(=O)N2CCc3ccccc3C2)c(=O)c2ccccc21	-3.1%	-2.1%	/	/	/
CC(=O)Nc1ccc(S(=O)(=O)N2CCC3(CC2)OCCO3)cc1	/	/	19.8%	9.28µM*	-5.3%
Cc1cccc(-c2cc3nc(C)c(C)c(NCCCn4ccnc4)n3n2)c1	?	-26.8%	1.65µM*	?	-15.7%
